The text below walks through data of PubChem BioAssay AID1259415 (National Center for Advancing Translational Sciences (NCATS), 2018).

Hit rate of the full screen: of about 410,000 compounds, about 18,000 (4.4%) were called active. About 7% were inconclusive and are not listed. Rule as the data show it: active = activity change below about -60%; inconclusive = no clear call, values can overlap the other calls; inactive = above about -39%. Many of the other results were omitted from the sample, so actives are more common in it than they were.
% is scaled to controls: 0 for no effect and ±100 for the full control effect.

The assay can be described thus: qHTS Assay for inhibitors of the human cytomegalovirus (HCMV). To be noted: HFF cells, HCMV-luciferase reporter, 72 h; at 57.5 µM; active compounds read low. In a few lines:
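HFF cells seeded 16 h at 37C, treated with compounds, infected with luciferase-reporter HCMV at MOI 1 PFU/cell; luciferase read at 72 h post infection, normalized to buffer-only and Salinomycin controls.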
As for `COc1cc(/C=C/C(=O)N2CCc3ccccc3C2)cc(OC)c1OC`, the activity change, negative = inhibition is 84.9% (inactive).
With `O=C(CSc1nc(=O)n2ccccc2n1)Nc1ccc2c(c1)OCCO2`, the activity change, negative = inhibition was -0.0406% (inactive).
For the compound `Cc1ccc(S(=O)(=O)N2[C@@H](c3cccc4ccccc34)C(C(=O)O)=C[C@H]2C(C)(C)C)cc1`, the activity change, negative = inhibition is -14.1% (inactive).
To `Oc1c(Cl)cc(Cl)c(Cl)c1Cc1c(O)c(Cl)cc(Cl)c1Cl` belongs -95.4% (active); to `Cc1ccccc1CSCCNC(=O)C1CCN(S(=O)(=O)Cc2ccccc2)CC1`, -4.14% (inactive); to `CCOC(=O)CSc1ncc(-c2cccc(Cl)c2)cn1`, 23.7% (inactive).
`Cc1ccc(Cl)cc1-n1ncc2c(N3CCC(C(N)=O)CC3)ncnc21`: the activity change, negative = inhibition was -7.89% (inactive).
Take `O=C(Cn1ncn2nc(-c3cccs3)cc2c1=O)NCc1cccc(Br)c1`: the activity change, negative = inhibition is 12.3% (inactive).
To `COc1ccc(-c2nonc2NC(=O)c2oc3ccc(F)cc3c2C)cc1OC` belongs -12.8% (inactive).
Take `CC(C)(C)c1ccc(CN2C(=O)CN=C(c3ccccc3)c3ccccc32)cc1`: the activity change, negative = inhibition was -79.6% (active).
To `O=C(Nc1ccc(S(=O)(=O)N2CCC(c3nc4ccccc4s3)CC2)cc1)c1ccccc1F` belongs -12.7% (inactive); to `O=C(c1ccco1)n1nc(-c2ccc(Cl)cc2)nc1NCc1ccccc1`, -5.57% (inactive).
`Cc1cccc(CS(=O)(=O)c2ncc(Cl)c(C(=O)Nc3ccc(F)cc3)n2)c1`: the activity change, negative = inhibition was -110% (active).
For the compound `Cc1ccccc1C(=O)N(Cc1ccc(N(C)C)cc1)CC1CCCO1` (stereo unspecified), the activity change, negative = inhibition is -18.1% (inactive).
Regarding `CCc1ccc(-n2nnc(-c3nc(-c4ccccc4)no3)c2C)cc1`, the activity change, negative = inhibition is 168% (inactive).
To `O=C(N/N=C/c1ccc(Br)o1)c1cncc(Br)c1` belongs -102% (active); to `CC1CCCCN1S(=O)(=O)c1ccc(F)c(C(=O)Nc2ccccc2C(F)(F)F)c1` (stereo unspecified), 11% (inactive); to `N#Cc1ccc(CSc2nnc3ccccn23)cc1`, -25.8% (inactive).
To `COc1ccc(NC(=O)C2CCCN(S(=O)(=O)c3c(C)[nH]c(=O)[nH]c3=O)C2)c(OC)c1` (stereo unspecified) belongs 10.4% (inactive); to `Cc1ccc(Cc2nnc(SCC(=O)Nc3ccccc3C)[nH]c2=O)cc1`, -1.67% (inactive); to `Cc1ccc(CNC(=O)CCC(=O)N2Cc3ccccc3Oc3ncccc32)cc1`, -2.66% (inactive).
For the compound `O=C(C1CCN(S(=O)(=O)c2cnc[nH]2)CC1)N1CCN(Cc2ccc3c(c2)OCO3)CC1`, the activity change, negative = inhibition was 9.71% (inactive).
`Cc1cc(NC(=O)COC(=O)COc2ccc(Cl)cc2C)c([N+](=O)[O-])cc1C`: the activity change, negative = inhibition is 26.5% (inactive).
Regarding `Cc1ccc(Nc2c(-c3ccc(C)s3)nc3ccccn23)cc1`, the activity change, negative = inhibition was 74.5% (inactive).
To `C[n+]1ccc(/C=C/c2c[nH]c3ccccc23)cc1` belongs -99.1% (active); to `O=[N+]([O-])c1ccccc1-c1cc(-c2ccccc2[N+](=O)[O-])on1`, 24.9% (inactive); to `CCSc1ncc(Cl)c(C(=O)Nc2c(C(=O)c3ccccc3)oc3ccccc23)n1`, 12.8% (inactive).
As for `OCC1(Cc2ccccc2C(F)(F)F)CCN(Cc2ccncc2)CC1`, the activity change, negative = inhibition was 71% (inactive).
To `COc1ccc(Cc2nnc(N/N=C/c3ccccc3O)[nH]c2=O)cc1OC` belongs -97.9% (active); to `COc1ccccc1OC(=O)c1ccc(C)c(S(=O)(=O)N2CCOCC2)c1`, 2.56% (inactive); to `CC(C)c1nc(CNC(=O)CC2C(=O)NCCN2Cc2cccc(F)c2F)cs1` (stereo unspecified), 12.4% (inactive).
To `CCCc1ccc(OCc2ccc(C(=O)N/N=C/c3cccc([N+](=O)[O-])c3)o2)c(OC)c1` belongs -67.9% (active); to `Cc1oc2ncnc(N3CCOCC3)c2c1C(=O)NCCc1ccccc1`, -27.7% (inactive); to `CCOC(=O)c1c(NC(=O)COC(=O)c2ccc(S(=O)(=O)C(F)F)cc2)sc(C(=O)N(C)C)c1C`, 6.79% (inactive).
Take `CCOc1cc(N2CCOCC2)c(OCC)cc1NC(=O)COc1cccc2cccnc12`: the activity change, negative = inhibition was -104% (active).
In the case of `Cc1cc(C)cc(NC(=O)CSc2nc(=O)n(CCN3CCOCC3)c3c2CCC3)c1`, the activity change, negative = inhibition is 14.5% (inactive).
Consider `NS(=O)(=O)c1ccc(NC(=O)COC(=O)C2(c3ccc(F)cc3)CCCC2)cc1`, for which the activity change, negative = inhibition is -61.5% (active).
To `O=C(NNS(=O)(=O)c1ccc(Cl)cc1)C1CCN(Cc2ccccc2)CC1` belongs 14.7% (inactive); to `Cc1nn(-c2ccc([N+](=O)[O-])cc2)c(N)c1-c1ccccc1`, -65.4% (active).
To `O=C(NCCc1ccc(F)cc1)c1ccc2nccnc2c1` belongs 104% (inactive).
To `CCCCOC(=O)/C(C#N)=C/c1ccc(-c2cccc(C(F)(F)F)c2)o1` belongs -3.64% (inactive).
`Cc1c(Cl)cccc1NC(=O)C1CCCN(c2ncnc3onc(C)c23)C1` (stereo unspecified): the activity change, negative = inhibition is 4.4% (inactive).
`CC(C)Oc1ccc(S(=O)(=O)N2CCOCC2)cc1NC(=O)C1CCCC1`: the activity change, negative = inhibition is 36.7% (inactive).
For `CCCC[C@@H]1CN=C(N)N1CCc1cc(C(F)(F)F)cc(C(F)(F)F)c1`, the activity change, negative = inhibition is -75% (active).
To `O=C(NCCCCc1ccccc1)C1CC(c2ccc([N+](=O)[O-])cc2)=NO1` (stereo unspecified) belongs 1.01% (inactive).
To `Cc1cccc(-n2ccnc2SCC(=O)Nc2cc(C(F)(F)F)ccc2Cl)c1` belongs -18.2% (inactive); to `CC(C)c1ccc(S(=O)(=O)N2CCN(C(=O)c3ccc(N4CCCC4)c([N+](=O)[O-])c3)CC2)cc1`, -16.3% (inactive); to `N#Cc1ccccc1Sc1ccccc1C(=O)OCC(=O)NC1CCCCC1`, -31.3% (inactive).
For `COc1ccc(CCNC(=O)Cn2c(=O)cc(C(F)(F)F)c3c(C)nn(C)c32)c(OC)c1`, the activity change, negative = inhibition was 21.9% (inactive).
To `COc1ccc(S(=O)(=O)NCc2cccn2Cc2cccc(C)c2)cc1Cl` belongs -8.25% (inactive); to `Cc1cc2c(cc1S(=O)(=O)CCC(=O)Nc1ccc(OC(F)(F)F)cc1)OCC(=O)N2`, 5.03% (inactive); to `CCC(CC)c1nnc(NC(=O)C2=COCCO2)s1`, -1.99% (inactive).
In the case of `CCOc1ccc(NC(=S)NC(=O)/C=C/c2ccc(OC)cc2)c([N+](=O)[O-])c1`, the activity change, negative = inhibition was 40.2% (inactive).
Turning to `O=C(NNC(=O)c1ccccc1[N+](=O)[O-])Nc1ccccc1C(F)(F)F`, the activity change, negative = inhibition was -0.175% (inactive).
For the compound `Cc1ccc(N2C(=O)C(CC(=O)Nc3cccc(F)c3)N(CCc3ccncc3)C2=O)cc1` (stereo unspecified), the activity change, negative = inhibition is -29.9% (inactive).
On to `CSc1oc(-c2cccs2)nc1S(=O)(=O)c1ccc(Br)cc1`, for which the activity change, negative = inhibition is 29.5% (inactive).
As to `Cc1oc(-c2ccccc2F)nc1CN1CCC(C(=O)NCCc2ccc(Cl)cc2)CC1`, the activity change, negative = inhibition was 0.215% (inactive).
Consider `CCN(CC)c1ccc(/C=N/Nc2nc(C)cc(C)n2)c(O)c1`, for which the activity change, negative = inhibition is -102% (active).
As for `COc1ccc(Cl)cc1NC(=O)CSc1nc(=O)[nH]c2c1CCCC2`, the activity change, negative = inhibition is 31.1% (inactive).
To `O=C(NC1CC(=O)N(c2ccc(F)cc2)C1)c1ccc(S(=O)(=O)N2CCCC2)cc1` (stereo unspecified) belongs -23.1% (inactive).
`CCOc1ccc2c(=O)c(-c3ccc4c(c3)OCCCO4)c(C)oc2c1`: the activity change, negative = inhibition is 20.1% (inactive).
To `CCO/C=C1\C(=O)N(c2ccc(OCC)cc2)C(=O)c2ccccc21` belongs -9.21% (inactive).
Consider `Cc1ccc(NC(=O)N[C@H]2CC[C@@]34CCCN3C(=O)CCC[C@H]4C2Cc2ccccc2)cc1` (stereo partly specified), for which the activity change, negative = inhibition was 26.8% (inactive).
On to `Cc1ccc(Cl)cc1NC(=O)CCS(=O)(=O)c1ccc(Br)s1`, for which the activity change, negative = inhibition was -33.6% (inactive).
On to `O=C(N/C(=C\c1ccc([N+](=O)[O-])cc1)C(=O)N1CCCCC1)c1ccco1`, for which the activity change, negative = inhibition is -3.57% (inactive).
To `CC(=O)N1c2ccc(S(=O)(=O)N3CCCC(C(=O)NCc4ccc(Cl)cc4)C3)cc2CC1C` (stereo unspecified) belongs -75.8% (active); to `CC(CC(=O)Nc1ccccc1)n1ccnc1` (stereo unspecified), 39% (inactive); to `COc1ccccc1C(=O)N1O[C@]23C=C[C@]14C[C@@H](O)CC[C@]4(C)C2CC[C@]1(C)[C@@H]([C@H](C)/C=C/[C@H](C)C(C)C)CC[C@H]13` (stereo partly specified), 27.5% (inactive).
Turning to `Cc1ccccc1Cn1c2ccccc2c2cnn(CC(=O)NCc3ccco3)c(=O)c21`, the activity change, negative = inhibition was -95.6% (active).
Regarding `COc1cc2c(cc1OC)C(c1ccccc1Br)NC(=O)C2` (stereo unspecified), the activity change, negative = inhibition was -67.4% (active).
Regarding `O=C(N/N=C/c1ccc(O)c(O)c1)C1c2ccccc2Oc2ccccc21`, the activity change, negative = inhibition is 23.9% (inactive).
To `Cc1ccc(/C=N/NC(=O)COc2ccccc2-c2ccccc2)cc1` belongs -81.9% (active); to `Cc1c(S(=O)(=O)NC(C)c2ccccc2)c(=O)n(C)c(=O)n1C` (stereo unspecified), -5.67% (inactive); to `CCCCNS(=O)(=O)CCNCc1ccccc1OC`, -20.1% (inactive).
Consider `COc1ccc(NC(=O)CN2C(=O)C(c3ccccc3)=NC23CCCCCC3)cc1OC`, for which the activity change, negative = inhibition is -13.9% (inactive).
To `COc1ccc(-n2c(SC)nc3sc4c(c3c2=O)CCN(C(C)=O)C4)cc1` belongs 24.9% (inactive); to `Oc1ccccc1-c1cc(-c2ccc(Cl)cc2)n[nH]1`, -20.6% (inactive); to `CS(=O)(=O)c1ccccc1C(=O)Nc1ccc2sccc2c1`, 22.5% (inactive).
To `Cc1cc(C(=O)Nc2cccc(C(F)(F)F)c2)c2c(C)nn(-c3cccc(F)c3)c2n1` belongs -98.1% (active).
With `C=CCC(C(=O)c1ccccc1)[N+](C)(C)CC=C` (stereo unspecified), the activity change, negative = inhibition is 12.4% (inactive).
To `CC(C)OC(=O)c1ccc(COc2ccc3ccc(=O)oc3c2)o1` belongs -15.4% (inactive).
`COC(=O)[C@@]1(Cc2ccc(F)cc2)[C@H]2c3cc(C(=O)N(C)C)n(CCc4c[nH]c5ccc(OC)cc45)c3C[C@H]2CN1C(=O)c1ccccc1`: the activity change, negative = inhibition was -82.3% (active).
To `CCCN(CCC)C(=O)C(Cc1ccccc1)NS(=O)(=O)c1ccc2c(c1)c(=O)n(C)c(=O)n2C` (stereo unspecified) belongs 1.57% (inactive); to `COc1ccc(CNC(=O)Cn2nnc(-c3ccc(S(C)(=O)=O)cc3)n2)cc1`, 21.5% (inactive); to `Cc1ccc(-c2nnc(CN3CCN(C)CC3)o2)cc1`, 145% (inactive).
For `CCc1nn(CC(=O)N2CCN(c3cccc(C(F)(F)F)c3)CC2)c(=O)c2cc3occc3n12`, the activity change, negative = inhibition was -6.95% (inactive).
To `Cc1ccc(Nc2nc(Cl)c(C=O)s2)cc1` belongs -12.1% (inactive); to `O=C(Cn1c(=O)n(-c2ccc(F)cc2)c(=O)c2sc3ccccc3c21)NC1CCCC1`, -5.96% (inactive).
As for `Cc1ccc(S(=O)(=O)N(C)CC(=O)N2CCc3ccccc32)cc1`, the activity change, negative = inhibition was -22.7% (inactive).
To `COc1cc(Cn2c3ccc(NC(=O)CC(C)c4ccccc4)cc3c(=O)n2C)ccc1F` (stereo unspecified) belongs -10.4% (inactive); to `CCOC(=O)Cc1ccc(NC(=O)Nc2c[nH]c(=O)[nH]c2=O)cc1`, 8.88% (inactive); to `COc1ccc(CCn2c(O)c(C=NCCCn3ccnc3)c(=O)[nH]c2=O)cc1OC`, -107% (active).
To `CCn1c(=O)c(=O)n(CC)c2cc(S(=O)(=O)N3CCc4ccccc43)ccc21` belongs -35.5% (inactive).
To `COc1ccc(CN2CCCCC2C)cc1OC` (stereo unspecified) belongs 13.3% (inactive); to `Nc1ncnc2c1ncn2C1OC(CO)CC1O` (stereo unspecified), 8.48% (inactive); to `Cc1no[n+]([O-])c1COc1ccccc1/C=C1\NC(=S)NC1=O`, -83.4% (active).
